The values below come from PubChem BioAssay AID624453 (National Center for Advancing Translational Sciences (NCATS), 2012).

Calls of active or inactive are those of the source. The call rests on the fitted dose curve; in most records, active means well fitted curve in the direction sought with a large enough effect; inactive means no such curve, though single readings can be large or run the other way.

Sequence of D(2) dopamine receptor (Homo sapiens) (P14416 whole entry, looked up): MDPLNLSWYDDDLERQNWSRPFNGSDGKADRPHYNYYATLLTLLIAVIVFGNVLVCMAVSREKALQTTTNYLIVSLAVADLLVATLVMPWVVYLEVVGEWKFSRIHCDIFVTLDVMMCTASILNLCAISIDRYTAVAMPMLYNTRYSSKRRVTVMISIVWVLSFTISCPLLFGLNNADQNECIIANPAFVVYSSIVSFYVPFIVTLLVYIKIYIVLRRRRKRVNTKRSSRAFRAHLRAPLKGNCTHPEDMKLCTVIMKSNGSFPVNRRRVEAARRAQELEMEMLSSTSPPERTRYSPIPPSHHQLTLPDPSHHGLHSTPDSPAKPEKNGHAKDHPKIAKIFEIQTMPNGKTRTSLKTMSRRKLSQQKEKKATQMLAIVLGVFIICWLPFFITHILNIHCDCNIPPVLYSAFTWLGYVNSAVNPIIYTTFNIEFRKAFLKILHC

In the assay the target is D(2) dopamine receptor (Homo sapiens) (UniProt P14416). The experiment in a line: HTS Assay for Allosteric Antagonists of the Human D2 Dopamine Receptor: Hit Validation in primary assay. Conditions: HEK293 TREx D2, calcium flux, dopamine EC80 antagonism; series mostly up to 41.8 µM. From the text:
Dopamine receptors (DARs) are involved in the etiology and/or therapy of a number of neuropsychiatric and endocrine disorders. For instance, all receptor-based antiparkinsonian drugs work via stimulating the D2 DAR subtype whereas all FDA-approved antipsychotic agents are antagonists of this receptor. […] There are three different types of allosteric modulators that we are seeking, two of which will stimulate or augment receptor signaling, allosteric agonists and potentiators, while the third, allosteric antagonists, will attenuate receptor signaling. The present primary screening assay measures compound antagonism after an EC80 addition of dopamine by tracking calcium flux in a […], inducible Hek293 Trex D2 cell line. NIH Chemical Genomics Center [NCGC] NIH Molecular Libraries Probe Centers Network [MLPCN] MLPCN Grant: NS064831 Assay Submitter (PI): David Sibley
Freshly passaged cells are plated in 1536 well black, clear bottom plates at a density of 4000 cells/well in 3 ul of complete media containing 1x tetracycline inducer. After an overnight incubation at 30 C in 5% CO2, cells are loaded with 2 ul of the no wash Calcium Assay Kit (ABD Bioquest) and incubated at room temperature for 30 to 90 minutes before it's read.
A general note: Calcium assays in cells follow changes in intracellular calcium, usually with a dye or a luminescent sensor.
Consider `CCN1C[C@@]2(C)CC[C@@H](OC)[C@@]34C2C(O)[C@@]2(OCO[C@]25CC(OC)C2C[C@@]3(O)C5C2O)C14` (stereo not given in full), for which the outcome was inactive. Take `CC(N)C(O)c1ccc(O)c(O)c1` (stereo not given): the result was inactive. Consider `CC1C(=O)OC2O[C@]3(C)CC[C@H]4C(C)CCC1[C@]24OO3` (stereo not given in full), for which the result was inactive.

As to `NNCc1ccccc1`, the outcome was inactive. To `CN1C2CC(OC(=O)C(CO)c3ccccc3)CC1C(O)C2` (stereo not given) belongs “inactive”.
